Sampled rows, rich in hits. Any-hit rate of the full collection: about 4.8%.
DAX1 inh-1 = inhibitors of DAX1 repression of SF-1 activated StAR promoter; HEK293T StAR-luciferase reporter, SF-1/DAX-1 repression relief; inhibition, % at 6.8 µM; hit rate 1.1% among 370,000;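 active = inhibition above the mean over all tested compounds plus 3 SD, cut at about 3.6% in these data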;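 note: 0% = DAX-1 cells with DMSO and 100% = cells lacking DAX-1 with DMSO; higher inhibition means more luminescence from relief of DAX-1 repression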
hcDAF-12 act = H. contortus DAF-12 activation, primary screen | HEK293 hcDAF-12 lit1-tk-luc reporter, luminescence; 0% DMSO, 100% Δ7-dafachronic acid | activation, % at 6.8 µM | hit rate 1.4% among 370,000;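 active = activation above the mean of all tested compounds plus 3 SD, cut at about 5.5% in these data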;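 note: 100% = response to 3 µM Δ7-dafachronic acid high control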
hgDAF12 agonist = hgDAF-12 agonism, primary luciferase screen | AID 687014 | HEK293 GAL4-hgDAF12 UAS-luciferase reporter, agonist luminescence; normalized to butyrate control | hit rate 1.8% among 370,000 | activation, % at 6.8 µM;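 active = activation above a cutoff set at the mean of all screened compounds plus 3 SD, cut at about 10% in these data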;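 note: 0% = DMSO wells and 100% = sodium butyrate wells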
SMARCA2 activ = activators of SMARCA2 function | MG213 cells, MMTV-luciferase reporter, dexamethasone, overnight | activation, % at 9.1 µM | hit rate 1% among 370,000 | AID 652017; in the data active = activation above about 7.8%;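 note: 0% = vehicle wells and 100% = reference activator wells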
DAX1 inh-2 = NR0B1 (DAX1) inhibition; HEK293 Gal4-DAX1 luciferase reporter, luminescence; inhibition, % at 6.75 µM; hit rate 0.99% among 340,000;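 active = inhibition above the mean over all tested compounds plus 3 SD, cut at about 4.2% in these data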;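 note: 0% = DAX1-transfected cells with DMSO and 100% = empty-vector control cells with DMSO; inhibition shows as a rise in luminescence from relieved DAX1 repression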
Target sequence (P51843 207-470 limits assumed): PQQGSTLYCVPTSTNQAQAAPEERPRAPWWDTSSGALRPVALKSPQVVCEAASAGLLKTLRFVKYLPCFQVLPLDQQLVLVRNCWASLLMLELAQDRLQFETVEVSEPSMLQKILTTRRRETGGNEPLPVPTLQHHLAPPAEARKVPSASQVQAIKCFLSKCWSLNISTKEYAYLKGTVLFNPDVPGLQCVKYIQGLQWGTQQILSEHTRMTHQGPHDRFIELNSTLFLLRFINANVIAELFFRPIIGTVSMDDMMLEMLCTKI
ssDAF12 agonist = activators of S. stercoralis DAF-12 nuclear receptor | activation, % at 6.8 µM | HEK293 ssDAF-12/GRIP1 lit1-tk-luc reporter, luminescence; % of 3 µM dafachronic acid response | AID 652126 | hit rate 1% among 370,000;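 active = activation above the mean over all tested compounds plus 3 SD, cut at about 0.9% in these data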;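 note: 0% = DMSO-only wells and 100% = 3 µM delta7-dafachronic acid wells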
Numbers without * were called inactive; nt = no result given.

SMILES	DAX1 inh-1	hcDAF-12 act	hgDAF12 agonist	SMARCA2 activ	DAX1 inh-2	ssDAF12 agonist
CCC(C)(C)NC(=O)C1CCN(c2nc(OC)nc(OC)n2)CC1	0	-1	-3	-1	6.1*	-1
CC1=NN(C(N)=S)C(=O)C1N=Nc1ccc(C)c(Br)c1 (configuration not stated)	1	6.1*	8	2	2	0
O=C(CSc1ncccc1-c1nc2ccccc2[nH]1)NCc1ccco1	0	2	1	1	-1	0
O=C(CSc1nc(=O)n2ccccc2n1)NCCc1ccccc1	3.9*	0	0	-1	0	0
Cc1ccc(-n2c(C)cc(/C=C3\SC(=O)NC3=O)c2C)cc1	1	3	6	2	2	0
CCOc1ccccc1-c1n[nH]c(=S)o1	0	6.4*	3	0	-2	1.0*
CC(=O)c1ccc(CCCC(=O)O)cc1	0	2	-2	-3	4.9*	-1
COc1ccc(-c2csc(NC(=O)CN3C(=O)C4CCCCC4C3=O)n2)c(OC)c1 (configuration not stated)	-1	-3	-1	-3	1	-2
CC(=O)c1ccc(NC(=O)CSc2nc(N3CCOCC3)nc(N3CCOCC3)n2)cc1	4.1*	4	4	1	1	0
O=C(Nc1cc(S(=O)(=O)N2CCCCC2)ccc1Cl)c1ccccc1NS(=O)(=O)c1ccc(F)cc1	-4	-5	-9	-9	-4	-3
Cc1ncoc1C(=O)N1CCc2c([nH]c3ccccc23)C1C(C)(C)C (configuration not stated)	3	5.6*	0	-4	1	1.0*
Cc1cccc(NC(=O)CSc2nc3ccccc3o2)c1	1	3	13*	2	2	0
CCCCCC(=O)N1C[C@@H](O)[C@H](n2cc(C3CC3)nn2)C[C@@H]1c1ccc(Cl)cc1	0	0	-1	-2	4.6*	-1
Cn1nnnc1SCc1nc2ccccc2[nH]1	0	0	3	-1	3	-1
CC(C)C[C@H](NC(=O)c1ccco1)C(=O)N1CCC[C@H]1C(=O)NCc1ccccc1	-1	-1	1	2	nt	-1
O=C(O)c1cccc(N2C(=O)c3ccc(C(=O)c4cccc([N+](=O)[O-])c4)cc3C2=O)c1	0	0	3	0	0	5.8*
COc1cc(/C=N/n2cnnc2)ccc1OCc1ccc(C)cc1	1	1	12*	1	1	0
N/C(=N\OC(=O)c1cccs1)c1cccc(Br)c1	2	2	9	3	3	0
N#CCCN1CCN(S(=O)(=O)c2ccc(C3CCCCC3)cc2)CC1	-3	-4	-3	-3	0	-1
CC1=C(C(=O)Nc2ccccc2)C(c2ccc3c(c2)OCO3)C2=C(CCCC2=O)N1 (configuration not stated)	-1	-2	0	-5	0	-1
Cc1cc(C(C)(C)C)cc(S(=O)(=O)NCCc2ccncc2)c1C	0	-1	-2	-1	0	-2
CS(=O)(=O)c1ccc2nc(NC(=O)c3cccc([N+](=O)[O-])c3)sc2c1	0	3	11*	3	1	0
Cc1ccccc1OCCCCn1cnc2ccccc21	-2	-3	-5	-6	-4	-2
c1ccc(-c2onc3c2CCCC3)cc1	-1	-1	3	-3	0	-1
Cc1ccccc1NC(=O)c1cccc(C(=O)Nc2ccccc2C)n1	-1	-3	0	-1	0	-2
SMILES	DAX1 inh-1	hcDAF-12 act	hgDAF12 agonist	SMARCA2 activ	DAX1 inh-2	ssDAF12 agonist
CCN(CC)CCNC(=O)c1ccc(NC(=O)c2cccc(S(=O)(=O)N3CCc4ccccc43)c2)cc1	3.9*	-1	1	2	0	-2
N#CC1=C(O)CCCn2c1nc1ccccc1c2=O	1	0	-1	-3	0	-1
Clc1cccc(/C(Cc2nc3ccccc3[nH]2)=N\Nc2ccccc2)c1	1	1	3	1	0	1.0*
COC(=O)c1ccc2c(c1)SC1=C(CCCC1=O)N2	-2	-1	-2	4	-1	-1
COc1ccc(S(=O)(=O)Oc2cc(C(=S)N3CCOCC3)ccc2OC)cc1	0	-1	-3	1	1	-1
Cc1ccc(OCC(=O)Nc2ccc(C(=O)Nc3ccccc3C(=O)O)cc2)cc1C	2	0	11*	-2	-1	0
CCn1c(CCCNC(=O)c2ccc(F)cc2)nc2ccccc21	0	-3	-1	-1	1	-1
Cc1cnc(C(=O)Nc2ccc(C(C)C)cc2)cn1	2	2	12*	2	1	-1
COC(=O)COc1ccc2occ(C(C)=O)c2c1	0	-1	0	0	0	-1
CC(Sc1nnc(-c2ccccc2F)o1)C(=O)Nc1ccc(N2CCOCC2)cc1 (configuration not stated)	1	1	1	2	-1	-1
CN1CCN(/N=C/c2ccc(OCc3ccccc3)cc2)CC1	0	3	8	4	6.0*	0
COC(=O)c1c(-c2cc(OC)cc(OC)c2)sc2ccc(OC)cc12	-1	-1	4	1	0	-1
Cc1ccc(S(=O)(=O)N2CCC(C(=O)N[C@@H](C)C(=O)NCC3CCCO3)CC2)cc1 (some centres not stated)	0	0	0	-4	-1	-1
O=C(NCC1CCN(Cc2ccccc2F)CC1)Nc1cccc(Br)c1	0	-2	-5	0	0	-1
NC(=O)C1CCN(C2CC(=O)N(Cc3cccs3)C2=O)CC1 (configuration not stated)	0	0	-1	-2	2	1.2*
Cc1ccc(C(=O)NC(=S)Nc2ccc(N3CCN(C(=O)c4ccco4)CC3)cc2)cc1	-3	0	-2	-3	0	-2
COc1ccc(NC(=O)CCCc2ccccc2)cc1OC	1	0	9	5	4.2*	0
Brc1ccccc1OCCCn1cnc2ccccc21	2	5	11*	4	3	0
CC(C)S(=O)(=O)c1csc(C(=O)Nc2ccc(F)cc2)c1N	3	4	9	4	2	1.3*
O=[N+]([O-])c1cccc(OCCN2CCC(Cc3ccccc3)CC2)c1	0	0	-1	-1	5.8*	-2

Assay outcomes from PubChem.
